Assay outcomes from PubChem.
An excerpt weighted towards active compounds, which were near 7.1% of everything screened.
ATXN viability – Viability Counterscreen for Primary qHTS for Inhibitors of ATXN expression; hit rate 0.49% among 400,000; S2 cells (HEK-293 line with an ATXN2-luciferase reporter) viability, CellTiter-Fluor protease fluorescence, 24 h; Potency, µM (series often up to 56.7 µM), actives largely listed as cytotoxic; also: nearly all actives have a fitted effect of over 40% in size
MCF10A rereplic – A quantitative high throughput screen for small molecules that induce DNA re-replication in MCF 10a normal breast cells; MCF 10A DNA re-replication, Hoechst nuclear intensity, 48 h; Potency, µM (doses to about 46.1 µM), actives largely listed as activators; hit rate 2.9% among 350,000; AID 624296, 2012; also: nearly all actives have a fitted effect of over 50% in size
SW480 rerep – A quantitative high throughput screen for small molecules that induce DNA re-replication in SW480 colon adenocarcinoma cells. SW480 DNA re-replication, Hoechst DNA content imaging, 48 h. Potency, µM (doses to about 46.1 µM), most hits filed as activators. AID 624297, 2012. hit rate 1.8% among 340,000; also: nearly all actives have a fitted effect of over 55% in size
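Cells (250 per well) received 23 nL compound or DMSO by pin tool and were kept 48 hr at 37 C, 5% CO2. Nuclei were then stained with Hoechst for 40 min and scanned for DNA content.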
ATXN2 expr inh – Primary qHTS for Inhibitors of ATXN expression; HEK-293 ATXN2-luciferase reporter, luminescence, 24 h; Potency, µM (doses to about 57 µM), most hits filed as inhibitors; AID 1745845, 2022; hit rate 0.72% among 360,000; also: nearly all actives have a fitted effect of over 55% in size
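ATXN2-luciferase reporter cells (luciferase flanked by upstream and downstream ATXN2 gene portions) were treated 24 h at 37 °C with compounds at up to 57 uM. SteadyGlo luminescence gave expression; GF-AFC fluorescence gave viability.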
IL1B secr inh – qHTS for Inhibitors of Inflammasome Signaling: IL-1-beta AlphaLISA Primary Screen; THP-1 LPS/ATP IL-1B secretion, AlphaLISA, 16 h; active compounds read low; activity change, % at 57.5 µM; hit rate 4.7% among 360,000; in the data active = activity change below about -50%; inconclusive = mostly about -30% to -49%
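THP-1 cells pretreated 1 hr with compounds (up to 57.5 uM final), then stimulated with LPS (250 ng/mL final) plus ATP (1.25 mM final); secreted IL-1B measured by AlphaLISA after 16 hr, decreased signal indicating inhibition.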
PINK1 modulator – A Quantitative High throughput Screen to Identify Chemical Modulators of PINK1 Expression. Potency, µM (titrated, usually from 76.6 µM), actives largely listed as activators. PINK1 immunofluorescence, high-content cytometry, 24 h. hit rate 0.2% among 410,000. AID 624263, 2012; active = well fitted activation curve with a large enough effect; inconclusive = small, poorly fitted or top-dose-only effect; cell line not stated here; also: nearly all actives have a fitted effect of over 65% in size
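PINK1 protein, normally rapidly degraded, was detected by immunofluorescence after 24 hour compound treatment of a stable cell line. Titration data (5 concentrations) came from laser-scanning cytometry, with CCCP-treated wells as controls.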
A number is an active result; . = inactive; ? = inconclusive; / = not tested or not shown; [ ] = remark or other dose. Unless noted, calls follow the shape of the dose curve; as a rule, active = well fitted curve in the direction sought with a large enough effect; inconclusive = small, poorly fitted or top-dose-only effect, or another doubt; inactive = no such curve, though single readings can be large; an effect the other way counts as inactive or inconclusive.

SMILES	ATXN viability	MCF10A rereplic	SW480 rerep	ATXN2 expr inh	IL1B secr inh	PINK1 modulator
O=C1C=CC(=O)N1N(c1ccccc1)c1ccccc1	?	5.2µM	?	?	?	.
COc1cc(NC(=O)c2cc(C)nc3c2c(C)nn3-c2ccccc2Cl)cc(OC)c1	?	/	/	.	/	.
O=C(NCC1CCC2(CCN(Cc3cccn3-c3ccc(Cl)cn3)CC2)O1)c1ccccc1 (configuration not stated)	.	/	/	/	/	.
CO[C@H]1[C@H](NC(=O)c2cccs2)c2ccccc2C12CCN(Cc1cccn1-c1ccccn1)CC2	?	/	/	/	/	.
Cc1ccccc1N1C(=O)C(Oc2ccc(Cl)cc2)C1CNCCCOC(C)C (configuration not stated)	.	.	.	.	-90.8	.
O=C(CN1C(=O)CCC1=O)Nc1nc(-c2nc3ccccc3s2)cs1	.	.	.	.	-57.2	.
Cc1ccccc1C(=O)N/N=C/c1ccc([N+](=O)[O-])s1	?	.	?	7.9µM	-65	?
O=S(=O)(NCCN1CCOCC1)c1ccc2c(c1)OCCO2	.	.	.	.[11.3 µM]	-74	.
Cc1cc(/C=N/n2cnnc2)c(C)n1-c1ccc(OCc2ccc(Cl)cc2Cl)cc1	.	1.46µM	.	15.8µM	-80.2	.
CCn1nc(C)c2c(-c3ccccc3)cc(=O)n(C(C)C(=O)Nc3cccc(F)c3)c21 (configuration not stated)	?	/	/	.	/	.
O=c1[nH]c2c(-c3nc(-c4ccc(F)cc4)cs3)c(O)cn2c2ccc(Br)cc12	/	/	/	/	/	.
O=C(CC(c1ccccc1)c1ccccc1O)NCc1ccccc1Cl (configuration not stated)	.	.	.	.	?	.
O=C(NCCCC1CCCC1)C1CCC(=O)N(Cc2ccc(Cl)cc2)C1 (configuration not stated)	.	.	.	.	-69	.
CCn1cc(C(=O)NCc2ccc(Cl)cc2)c(=O)c2cc(S(=O)(=O)N(C)C)ccc21	.	?	?	.	-69	.
Cc1cc(C(=O)N/N=C/c2ccncc2)c(C)o1	.	.	.[9.22 µM]	.	.	.
CCc1ccccc1NS(=O)(=O)c1ccc2c(c1)CCCN2C(=O)C1CCC1	.	/	/	.	/	.
CC(C)(C)OC(=O)n1cccc1/C=C1\c2ccccc2C(=O)N1c1ccccc1	?	?	?	.	.	.
O=C(NCc1ccncc1)[C@@H]1CCCN1C(=O)[C@@H]1CCCN1C(=O)c1cccc2ccccc12	?	/	/	.	-103	.
Cc1cccc(N2CCN(C(=O)C3CCCN(S(=O)(=O)c4ccc(Br)s4)C3)CC2)c1C (configuration not stated)	/	/	/	/	/	.
COCCNc1nc(-c2cc3ccccc3o2)cs1	.	.	.	.	-53	.
NS(=O)(=O)c1ccc(Nc2nc(-c3ccc(O)cc3O)cs2)cc1	.	.	.	.	-57	.
CC(C)OC(=O)c1cc2c(ccn2C)n1CC(=O)N(Cc1ccccc1)c1ccc(F)cc1	?	6.5µM	?	?	.	.
COC(=O)C[C@@H]1OC[C@H](CO)N1S(=O)(=O)c1ccc(C)cc1	/	/	/	/	.	/
O=C1N[C@@H](Cc2ccccc2)COC(=O)[C@@H](Cc2ccc(F)cc2)C/C=C\C[C@@H]1CC(=O)N(CCO)Cc1ccccc1	?	23µM	?	?	?	.
CNC(=S)N/N=C/c1ccco1	.	.	16.4µM	.	.	.
CCc1ccc(NC(=O)CSc2nc3n[nH]c(C)c3c(=N)n2-c2ccc(C)cc2)cc1	/	/	/	/	/	.
CCC(C)Sc1cc(-c2nc3ccccn3c2NC2CCCCC2)ccc1OC (configuration not stated)	31.6µM	20.6µM	16.4µM	?	-91.3	.
CC1CCC(C(C)C)C(OCC(O)CNC(C)(C)C)C1 (configuration not stated)	.	.	.	/	.	.
Cc1[nH]c2ccccc2c1C(c1c(C)[nH]c2ccccc12)c1c(C)[nH]c2ccccc12	/	/	/	/	/	.
